Among all 68,000 compounds or so, about 2,700 (4%) showed an effect of 50% or more. The list comes from a sample in which strong results are over-represented; it also holds similar structures and randomly drawn compounds.
Tested on: Plasmodium berghei
Experiment: Screen against P. berghei liver stage (PbLuc), transformed with Luciferase, at 2uM
Assay type: functional, HepG2
Settings: tested at 2 uM

Row | SMILES | INHIBITION
1 | Cc1cnn(CC2CN(CC(=O)N(C)Cc3ccsc3)CCO2)c1 (stereo not drawn) | 47.84%
2 | CCCc1nc(CN2CCOC(Cn3cncn3)C2)no1 (stereo not drawn) | 37.52%
3 | CN(Cc1cccnc1)CC1CNCc2nccn2C1 (stereo not drawn) | 37.65%
4 | CNC(=O)c1sccc1N(C)S(=O)(=O)c1ccc(Cl)cc1 | 1.37%
5 | CC(C)(C)c1cnc(CN2CCCC2Cn2cccn2)o1 (stereo not drawn) | -50.72%
6 | Cc1ccccc1CN(CCN(C)C)Cc1ccccc1C(=O)O | 4.12%
7 | Cc1ccc(C(CNCc2ncc[nH]2)N2CCOCC2)s1 (stereo not drawn) | 6.4%
8 | COc1ccc(-n2ccc(CNCc3cccc(OC)c3)n2)cc1 | 28.75%
9 | CCOCCN1CCN(Cc2cccc(C(=O)N(C)C)c2)CC1CC (stereo not drawn) | 50.05%
10 | CS(=O)(=O)c1ccc(CC(=O)N2CCN3CCNC(=O)C3C2)cc1 (stereo not drawn) | 83.83%
11 | CCOCCN1CCC(C(=O)c2cc(F)ccc2F)CC1 | 43%
12 | COc1ccc(Cc2noc(-c3ccc(NC(C)CO)nc3)n2)cc1 (stereo not drawn) | 43.44%
13 | CN(C(=O)c1cccn1C)C1CCC(NC(=O)OC(C)(C)C)CC1 (stereo not drawn) | 62.51%
14 | CCC(=O)Nc1ccc2c(c1)C1(CCOCC1)CN2CCF | -24.5%
15 | Nc1cc2c(nn1)CCN(C(=O)C1CCc3ccccc31)C2 (stereo not drawn) | 16.89%
16 | CCCn1nnnc1CN(c1ccc(N2CCOCC2)cc1)C(C)C | 36.28%
17 | Cc1cc(C(=O)N2CCCC2c2c(C)nn(C)c2C)no1 (stereo not drawn) | 43%
18 | O=C(c1cccc(F)c1)N1CCC2(CC1)CN(c1ccccn1)CCO2 | -29.13%
19 | COc1cccc2[nH]cc(CCNC(=O)N3CCCC3CO)c12 (stereo not drawn) | 1.41%
20 | Fc1cccc(F)c1Cn1c(C2CCNCC2)cc2cccnc21 | 13.17%
21 | Cc1nc(CCNC(=O)NCc2cccc(N(C)C)n2)cs1 | 53.45%
22 | CN1[C@@H](C(=O)NCC2CC2)C[C@H]2CN(Cc3cccc(C#N)c3)C[C@H]21 | 36.99%
23 | Cc1cccc(CN2CCc3onc(CO)c3C2)n1 | 52.12%

Row | SMILES | INHIBITION
24 | COCC(=O)N1CCC(c2cc3ncccc3c(O)n2)CC1 | 19.89%
25 | COC(=O)c1cnc(/C=C/c2ccc(C(=O)O)cc2)s1 | 23.45%
26 | CC1c2ncc(Cn3cncn3)n2CCN1C(=O)Cc1cccs1 (stereo not drawn) | 28.77%
27 | CCN(CC(F)(F)F)C(=O)C1CCCN(Cc2nc(C)c(C)o2)C1 (stereo not drawn) | 35.46%
28 | CSC1(CNc2ccc(Br)cn2)CCOCC1 | 30.06%
29 | CCCc1nnc(NC2CCN(C3CCOCC3)CC2)o1 | 45.66%
30 | Cc1c(C2CC2)n[nH]c1NC(=O)C1CCCN(C(=O)NCC(C)C)C1 (stereo not drawn) | -7.81%
31 | CCc1cc(C(F)(F)F)n2nc(C3CCCN3C(=O)COC)cc2n1 (stereo not drawn) | 33.56%
32 | Cc1ccc(CN(Cc2[nH]cnc2C)C2CC(C)(C)NC(C)(C)C2)o1 | -13%
33 | CCN(C)C[C@@H]1CN(S(=O)(=O)c2cccc(C#N)c2)C[C@@H]1CO | 14.82%
34 | Cc1nnc(SCCC(=O)N(C)Cc2ccc(F)cc2Cl)[nH]1 | 52.98%
35 | Cn1cc(CN2CC3(CCN(C(=O)c4cscn4)C3)C2)cn1 | -9.1%
36 | CN(Cc1ccsc1)C(=O)Nc1ccc(S(C)(=O)=O)cc1 | -12.75%
37 | Cc1ccc(-c2noc([C@@H]3C[C@H](NC(=O)CC(C)(C)C)CN3C)n2)cc1 | 29.3%
38 | COc1ccccc1[C@@H]1CN(CC(=O)N2CCCCC2)C[C@H]1C(=O)O | -36.91%
39 | Cc1ccc(CNC(=O)Nc2nccs2)cn1 | -11.83%
40 | CNC(=O)c1cn[nH]c1C1(C)CCCN(Cc2ccccn2)C1 (stereo not drawn) | 19.47%
41 | CCCc1nc(C(C)(C)NC(=O)C2CC(=O)N(CC3CC3)C2)no1 (stereo not drawn) | 71.48%
42 | CCc1nc(CN2CCCN(C(=O)c3cnc(C)cn3)CC2)cs1 | -12.19%
43 | Cc1noc(C)c1CN1CCN(c2ccnc(-c3ccccc3)n2)CC1 | -5.53%
44 | Cc1ccc(C(=O)N2C[C@H](NS(C)(=O)=O)[C@@H](C(C)C)C2)cc1F | -43.88%
45 | Cc1cc(C)c(CCNC(=O)CN2CCCN(C(N)=O)CC2)c(C)c1 | 66.74%
46 | O=S(=O)(Cc1ccccc1F)NCCCN1CCCCC1 | 21.18%

Row | SMILES | INHIBITION
47 | CN(C)C(=O)CS(=O)(=O)Cc1ccn(-c2cccc(F)c2)n1 | -19.29%
48 | CC(=O)c1ccc(S(=O)(=O)NCc2cccnc2N(C)C)cc1 | 4.18%
49 | Oc1cc(C2CCCN(Cc3cccs3)C2)nc(-c2ccccn2)n1 (stereo not drawn) | 30.29%
50 | N#Cc1ncn(CCC(=O)Nc2ccc(F)c(F)c2)n1 | 57.92%
51 | O=C(CN1CCCC(c2ncc[nH]2)C1)NCCCN1CCCCCC1=O (stereo not drawn) | -21.61%
52 | COc1cccc(CC(=O)N2CCC(NCc3c[nH]nc3C)CC2)c1 | 55.06%
53 | Cc1cccc(Cc2cc(C)nc(C3CCCNC3)c2)c1 (stereo not drawn) | -27.54%
54 | CC(C)CCS(=O)(=O)N1CCCC(c2nncn2C(C)C)C1 (stereo not drawn) | -108.93%
55 | COCCc1noc(CN2CC(C)(c3ccccc3)CCC2=O)n1 (stereo not drawn) | -12.84%
56 | CCn1ccnc1CN1CCN(C(C)C(=O)NCc2ccco2)CC1 (stereo not drawn) | -17.18%
57 | CN1[C@@H](C(=O)NCC2CC2)C[C@@H]2CN(Cc3ccsc3)C[C@@H]21 | 59.5%
58 | c1ccc2c(c1)C(NC1CCCC1)CC21CCNCC1 (stereo not drawn) | 53.81%
59 | O=S(=O)(NCCn1ccc(-c2cccs2)n1)C1CC1 | -49.59%
60 | CC(C)CN1CCCC1c1cc[nH]n1 (stereo not drawn) | 17.29%
61 | N#Cc1ccc(OC2CCN(C(=O)c3ccc(Br)o3)CC2)nc1 | -2.43%
62 | c1cncc(CN2CCCn3nnc(COCC4CC4)c3C2)c1 | 34.37%
63 | NC(=O)CN1C(=O)CO[C@H]2CN(Cc3ccc(Cl)cc3)C[C@H]21 | 58.4%
64 | COc1ccc2c(c1)CCCN(C(C)C(=O)NC(N)=O)C2 (stereo not drawn) | 6.92%
65 | CC(C)c1nnc2n1CCN(C(=O)c1ccc(Cn3cccc3)cc1)C2 | 15.08%
66 | Cc1nc(C)n(CC2CCCCN2CC(=O)NC2CCOCC2)n1 (stereo not drawn) | 60.31%
67 | CN1CC2(CCCN(Cc3nnc(-c4cccc(F)c4)o3)C2)OC1=O (stereo not drawn) | 54.49%
68 | COCCOc1ccccc1C(=O)NCCN(C)C(C)C | 27.5%
